Each structure is given as a SMILES string. The source made the active and inactive calls.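 How the source made its calls: active means compound whose NMR saturation transfer difference test with menin is positive, showing direct binding to the protein; inactive means the rest.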

Menin (Homo sapiens), sequence (O00255 whole entry, looked up): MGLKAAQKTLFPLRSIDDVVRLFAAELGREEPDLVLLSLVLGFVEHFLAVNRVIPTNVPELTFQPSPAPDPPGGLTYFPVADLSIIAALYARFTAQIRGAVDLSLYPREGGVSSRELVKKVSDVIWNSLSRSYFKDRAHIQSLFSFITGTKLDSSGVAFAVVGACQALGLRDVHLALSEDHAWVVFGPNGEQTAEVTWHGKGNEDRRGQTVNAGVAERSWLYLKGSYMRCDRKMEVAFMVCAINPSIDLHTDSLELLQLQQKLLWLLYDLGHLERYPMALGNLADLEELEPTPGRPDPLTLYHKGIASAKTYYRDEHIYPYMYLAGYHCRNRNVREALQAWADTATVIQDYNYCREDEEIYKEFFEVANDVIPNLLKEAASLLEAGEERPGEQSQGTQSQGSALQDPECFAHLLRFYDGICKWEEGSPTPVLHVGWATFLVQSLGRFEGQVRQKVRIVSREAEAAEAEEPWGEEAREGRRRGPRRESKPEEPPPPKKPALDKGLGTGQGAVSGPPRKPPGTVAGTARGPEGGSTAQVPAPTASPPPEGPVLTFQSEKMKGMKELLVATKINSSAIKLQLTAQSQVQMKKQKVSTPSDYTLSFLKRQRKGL

The target in this assay is Menin (Homo sapiens) (UniProt O00255). As to the kind of experiment: Confirmation of Inhibitors Targeting the Menin-MLL Interaction in MLL Related Leukemias: NMR spectroscopy to verify direct binding of compounds to menin. To be noted: purified menin, NMR STD binding, 100 uM. The method in brief:
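Saturation transfer difference NMR at 600 MHz with 2.5 uM menin and 100 uM compound in 50 mM phosphate, 50 mM NaCl, 1 mM DTT, pH 7.5; repeated with 25 uM wild-type MLL peptide added.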
For the compound `CCNC(=S)N1CCN(c2nc(CC)nc3sc4c(c23)CCCC4)CC1`, the outcome is “inactive; negative”.
Under `C[C@H](NC(=O)c1cc2c(cn1)[nH]c1ccccc12)C(=O)O` stands “inactive; negative”; under `Cc1cc2[nH]c3c(c[n+](C)c4ccccc34)c2cc1C`, “inactive; negative”; under `CCc1cc2c(N3CCN(C(=O)c4ccco4)CC3)ncnc2s1`, “inactive; negative”.
Under `CCCC(c1nnnn1Cc1ccco1)N1CCN(C2CCCC2)CC1` (stereo not given) stands “active; positive”; under `CCNc1ccccc1CP(=O)(c1ccccc1)c1ccccc1O` (stereo not given), “inactive; negative”; under `O=C(O)c1ccccc1NS(=O)(=O)c1cccc(-n2sc3ccccc3c2=O)c1`, “inactive; negative”.
Then `CCOc1ccc2c(c1)C(NC(C)=O)C(=O)N2CCN1CCOCC1` (stereo not given), with “inactive; negative”; and `O=C(Nc1ccc(F)c(Cl)c1)c1cc(-c2ccco2)on1`, with “inactive; negative”.
For the compound `COc1ccc(Cn2nnnc2C(c2ccc3ncccc3c2)N2CCN(C3CCCCC3)CC2)cc1` (stereo not given), the outcome was “active; positive”.
For `CCc1cc2c(N3CCN(c4nnc(CC)s4)CC3)ncnc2s1`, the outcome was “inactive; negative”.
Under `COC(=O)c1ccccc1NC1=C/C(=N\S(=O)(=O)c2ccc(C(=O)O)cc2)c2ccccc2C1=O` stands “inactive; negative”; under `CS(=O)(=O)c1ccc2nc(NC(=O)Nc3cccc(Cl)c3)sc2c1`, “inactive; negative”.
Then `CN(C)C(CNc1ncnc2sc3c(c12)CCCCC3)c1ccco1` (stereo not given), with “active; positive”; and `CCOc1cc(CNCCc2ccc(S(N)(=O)=O)cc2)ccc1OCc1ccccc1`, with “active; positive”; and `CCc1oc2ccccc2c1C(=O)c1cc(Br)c(O)c(Br)c1`, with “inactive; negative”.
Under `CCCC(c1nnnn1Cc1cccs1)N1CCN(C2CCCC2)CC1` (stereo not given) stands “active; positive”; under `Oc1ccc(Nc2ncnc3c2oc2ccccc23)cc1`, “inactive; negative”.
Take `NS(=O)(=O)c1ccc(NC(=O)c2ccc(-c3ccccc3)cc2)cc1`: the outcome is “inactive; negative”.
Under `O=C(Nc1nnc(-c2ccccc2SCc2ccccc2)s1)Nc1ccccc1F` stands “inactive; negative”.
